Laboratory results reported in PubChem BioAssay AID623868 (Vanderbilt High Throughput Screening Facility, 2012).
About 760 (36%) of roughly 2,100 compounds were called active.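 Rule for the calls: active = thallium-flux fluorescence traces judged by eye to show enhanced or reduced glutamate response, manual score 1 or -1, so both directions (some results past the limit were not filed as active); inactive = the rest, including fluorescent or raised-baseline compounds.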 A selection follows.

Test: non-GIRK thallium flux modulation in mGlu8 cells, confirmation, counter-screen for GIRK activator project, cell-based, HEK-293 rmGlu8, no GIRK (AID 623868);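 note: extra codes mark interference with 3 for fluorescent and 4 for baseline rise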
Conditions: thallium flux fluorescence, at 10 µM, actives lie on both sides, codes: 1 enhancer, -1 blocker, 0 none, thallium stimulus containing EC20 glutamate

| Structure (SMILES) | manual score |
| --- | --- |
| CC1CCCC(NC(=S)NC(=O)c2ccccc2Br)C1C (stereo not given) | 1 (active) |
| Clc1cccc(CSc2nnc(-c3ccccn3)n2Cc2ccco2)c1 | -0.5 (inactive) |
| Cc1ccc([N+](=O)[O-])cc1NC(=S)NC(=O)c1ccco1 | 1 (active) |
| Cc1ccc(N2CC(C(=O)Oc3cccc(N4C(=O)CCC4=O)c3)CC2=O)cc1 (stereo not given) | 0 (inactive) |
| CC12CC3CC(C)(C1)CC(C(=O)NC(=S)N1CCCCC1)(C3)C2 | 1 (active) |
| CCOC(=S)NC(=O)c1sc2ccccc2c1Cl | 1 (active) |
| O=[n+]1c2c(n([O-])c3cc(F)c(N4CCCC4)cc31)CCCC2 | 3 (inactive) |
| Cc1ccccc1-c1nc(CN2CCC(C(=O)NCc3ccco3)CC2)c(C)o1 | 0 (inactive) |
| CC1CCCC(NC(=S)NC(=O)c2cncc(Br)c2)C1C (stereo not given) | 1 (active) |
| COc1ccc(-c2nnc(NC(=O)c3ccc(S(=O)(=O)N4CCc5ccccc5C4)cc3)o2)cc1 | 1 (active) |
| Cc1ccc(-c2nnn(CC(=O)N3CCCCC3)n2)c(-n2cnnn2)c1 | 0 (inactive) |
| CCOc1ccc(-c2cc(C)n3nc(C(N)=O)cc3n2)cc1 | 0 (inactive) |
| COc1cccc(NC(=S)N/N=C2/CCCCc3ccccc32)c1 | 1 (active) |
| C=CCn1c(=S)[nH]c2ccccc2c1=O | 1 (active) |
| CCCn1nnc(NC(=O)COc2ccc(C3CCCCC3)cc2)n1 | 0 (inactive) |
| O=C(CSc1nc(-c2ccccc2)cc(=O)[nH]1)N1CCc2ccccc21 | 0 (inactive) |
| Cc1cccc(OCC(O)Cn2c(=N)n(CCN3CCCCC3)c3ccccc32)c1 (stereo not given) | 0 (inactive) |
| CCCC(=O)NC(c1cccs1)c1cc([N+](=O)[O-])c2cccnc2c1O (stereo not given) | 0 (inactive) |
| O=c1cc(CN2CCOCC2)nc(C2CC2)[nH]1 | 0 (inactive) |
| COc1cccc(/C=N/n2c(-c3cccs3)n[nH]c2=S)c1 | 1 (active) |
| CC(C)(C)c1nn(-c2ccccc2)c2[nH]c(=O)c(CNCc3ccc4c(c3)OCO4)cc12 | -1 (active) |
| CC(C)c1ccc(-c2noc(C3CCCN(S(C)(=O)=O)C3)n2)cc1 (stereo not given) | 0 (inactive) |
| Cc1cccc2c1nc(-c1ccccc1)n1cnnc21 | 0 (inactive) |
| CO/N=C(\Cn1ncc(N2CCCC2)c(Br)c1=O)c1ccc(Cl)cc1 | 0 (inactive) |
| N#CC(C#N)=C1C=C2C=C(N3CCCCC3)CCC2CC1 (stereo not given) | 3 (inactive) |
| O=C(Nc1ccc(F)cc1)c1cccnc1N1CCOCC1 | 0 (inactive) |
| Cc1ccccc1C(=O)NNC(=S)NC(=O)c1ccc(Cl)cc1Cl | 1 (active) |

| Structure (SMILES) | manual score |
| --- | --- |
| COC(=O)c1c(NC(=O)CSc2nnc(-c3cccnc3)n2Cc2ccco2)sc(C)c1C | -1 (active) |
| CCOC(=O)C(CC)n1cnc2c(nnn2-c2ccc(OC)cc2)c1=O (stereo not given) | -1 (active) |
| Cc1cccc(OCc2nnc(SCC(=O)N3CCc4ccccc43)n2C)c1 | 0 (inactive) |
| CCCN1CCC(NC(=O)Nc2ccc(F)cc2F)CC1 | 0 (inactive) |
| CCOc1ccc(NC(=O)Nc2cccs2)cc1 | 0 (inactive) |
| O=C1Nc2cc(S(=O)(=O)N3CCCC3)ccc2N2CCCC12 (stereo not given) | 0 (inactive) |
| CCOC(=O)/C(C#N)=C/C1=C(N2CCCC2)CC(C)(C)OC1 | 0 (inactive) |
| CCOC(=O)c1c(NS(=O)(=O)c2cccc(OC)c2)sc2c1CCC2 | 1 (active) |
| COC(=O)Nc1nc(C)c(C(=O)N(C)C)s1 | 0 (inactive) |
| CCOC(=O)CN(C(=O)CSc1nnc(Cc2ccccc2)n1-c1ccc(C)cc1)c1ccccc1 | 0 (inactive) |
| COc1ccc(NC2=Nc3cccc4cccc2c34)cc1OC | 0 (inactive) |
| Nc1nnc(C(=O)c2ccccc2N)s1 | 0 (inactive) |
| Cc1cc(NC(=O)CSc2nc(C3CC3)nc3sc(C)c(C)c23)no1 | 1 (active) |
| CC12CC3CC(C)(C1)CC(C(=O)NC(=S)N1CCOCC1)(C3)C2 | 1 (active) |
| CC(C)N=c1scc(-c2cccs2)n1/N=C/c1ccc(O)c(O)c1O | 0 (inactive) |
| Cc1ccc(-n2ncc3c(SCc4ccccc4)ncnc32)cc1 | 1 (active) |
| CC(C)(C)c1ccc(OCCON2C(=O)CCC2=O)c(Cl)c1 | 0 (inactive) |
| COc1ccc(N/C(C)=C2/C(=O)C(=O)N(CCO)C2c2ccc(Br)cc2)cc1 (stereo not given) | 0 (inactive) |
| CCCOc1ccc(NCC(=O)Nc2ccc(C)cc2C)cc1 | 0 (inactive) |
| COC(=O)c1ccc(NC(=S)NC(=O)c2c(Cl)cnn2C)cc1 | 1 (active) |
| CCn1c(SCc2ccc(Cl)cc2)nnc1-c1ccccc1 | 0 (inactive) |
| CC(C)(C)C1CCC2(CC1)Nc1cccc3cccc(c13)N2 | 0 (inactive) |
| O=C(Oc1ccccc1C(=S)N1CCCCC1)c1cc([N+](=O)[O-])cc([N+](=O)[O-])c1 | 0 (inactive) |
| CCCn1nnnc1NC(=O)c1ccc2ccccc2c1 | 1 (active) |
| Clc1ccc2[nH]c3c(NCC4CCCO4)ncnc3c2c1 (stereo not given) | 0 (inactive) |
| CCN(CC)CCCN1C(=O)c2oc3ccccc3c(=O)c2C1c1cccs1 (stereo not given) | 1 (active) |
| O=C(CSCc1ccc(Br)cc1)N=Nc1c(O)[nH]c2ccccc12 | 1 (active) |

| Structure (SMILES) | manual score |
| --- | --- |
| Cc1nc2nc(Cc3ccccc3)[nH]n2c(=O)c1Cc1ccccc1 | 0 (inactive) |
| COc1ccc(-c2ccnc3nc(Sc4ncc(C(F)(F)F)cc4Cl)nn23)cc1 | 0 (inactive) |
| CCOC(=O)C1CCN(C(=O)N(C)C)CC1 | 0 (inactive) |
| COc1ccccc1C(=O)N1c2ccccc2Sc2ccccc21 | -1 (active) |
| CC1CCCCN1Cc1nc2c(c(=O)n(C)c(=O)n2C)n1CCc1ccccc1 (stereo not given) | 0 (inactive) |
| Cn1sc(NC(=O)c2cccc(Cl)c2)nc1=O | -1 (active) |
| CC1(c2ccccc2)CC(C)(C)N2C(=O)/C(=C3\SC(=S)NC3=O)c3cccc1c32 (stereo not given) | 1 (active) |
| CCCc1nc2scc(-c3ccccc3)c2c(=O)n1N | 0 (inactive) |
| COC(=O)Cn1c(CN2CCc3ccccc3C2)nc2c1c(=O)n(C)c(=O)n2C | 0 (inactive) |
| CCn1c(-c2cc3ccccc3cc2O)n[nH]c1=S | 0 (inactive) |
| N#Cc1ccsc1NC(=O)CN1CCN(c2ccc(O)cc2)CC1 | 0 (inactive) |
| CCCCCCn1c(=O)[nH]c2nc3cc(N)ccc3nc2c1=O | 3 (inactive) |
| CN1CCN(CC(=O)N2c3ccccc3C(C)(c3ccc(Cl)cc3)CC2(C)C)CC1 (stereo not given) | 0 (inactive) |
| COc1ccc(/C(C)=N/NC(=S)NCc2ccco2)cc1 | 1 (active) |
| CCCCCC(=O)NC(=S)NNC(=O)c1ccc([N+](=O)[O-])cc1 | 1 (active) |
| O=c1c(-c2ccc(Cl)cc2)[n+]([O-])c2ccccc2n1O | 1 (active) |
| CCOC(=O)C1=C(CC)Nc2ccccc2N=C1NC(=O)c1ccc(S(=O)(=O)N(C)C)cc1 | -0.5 (inactive) |
| CCc1cc2c(=O)n(CC)c(SC(C)C(=O)Nc3c(C)n(C)n(-c4ccccc4)c3=O)nc2s1 (stereo not given) | -1 (active) |
| CC(Oc1ccc2ccccc2c1)C(=O)NNC(=S)NC(=O)c1ccco1 (stereo not given) | 1 (active) |
| Cc1cccc(NC(=S)N2CCC(C(=O)c3ccc(F)cc3)CC2)c1C | 0 (inactive) |
| O=C(c1cccc(F)c1)N1CCN(Cc2ccco2)CC1 | 0 (inactive) |
| Cc1ccc2oc(=O)c3cnn(CC(=O)N4CCc5ccccc5C4)c3c2c1 | -1 (active) |
| O=C(O)c1oc2ccccc2c1CSc1ccccn1 | 0 (inactive) |
| O=C(Nc1nc2ccccc2s1)c1cc(-c2ccccc2)nn1-c1ccccc1 | 0 (inactive) |
| S=C(NCc1ccco1)N/N=C/c1ccc(Cl)cc1 | 1 (active) |
| Cc1[nH]n(-c2ccc(F)cc2)c(=O)c1/C=N/c1sc2c(c1C#N)CCCC2 | 3 (inactive) |
| Cc1ccc(-n2[nH]c(C)c(C=Nc3cc(C)ccn3)c2=O)cc1 | 1 (active) |

| Structure (SMILES) | manual score |
| --- | --- |
| CCOc1ccc(-c2nc(-c3ccncc3)no2)cc1OCC | 0 (inactive) |
| CC1CCCC(NC(=O)Nc2cccs2)C1C (stereo not given) | 0 (inactive) |
| CCn1c(N)c(C(=O)NCc2ccco2)sc1=S | 0 (inactive) |
| CC(Sc1nc2ccccc2c(=O)[nH]1)C(=O)O (stereo not given) | 0 (inactive) |
| Cc1ccc(C)c(OCC(=O)Nc2nc3ccc([N+](=O)[O-])cc3s2)c1C | 0 (inactive) |
| Cc1ccccc1/C=c1\s/c(=C\C(=O)C(C)(C)C)[nH]c1=O | 0.5 (inactive) |
| CCc1cc(-c2n[nH]c(=S)n2C(C)c2ccccc2)cs1 (stereo not given) | 1 (active) |
| CC(C)Cn1cnc2c(c(-c3ccccc3)c(-c3ccccc3)n2Cc2ccco2)c1=N | 0 (inactive) |
| O=C(Cc1ccccc1)Nc1nc(=O)c2ccccc2s1 | 1 (active) |
| Cc1ccc(C)c(-n2nnnc2SCC(=O)Nc2cccc(-c3nnc4n3CCCCC4)c2)c1 | 3 (inactive) |
| CC1(C)Cc2ccccc2-c2nnc(SCC(=O)N3CCN(c4ccccc4)CC3)n21 | 0 (inactive) |
| Cc1ccccc1-c1nc(CS(=O)(=O)CC(=O)NCCCN2CCCC2)c(C)o1 | 0 (inactive) |
| COC(=O)c1c(NS(=O)(=O)c2ccc(C)cc2)sc2c1CCC(C)C2 (stereo not given) | 1 (active) |
| Cn1cccc1/C=N/n1c(-c2ccc(C(C)(C)C)cc2)n[nH]c1=S | 0 (inactive) |
| CC12CC3(C)CC(C)(C1)CC(C(=O)NC(=S)N1CCOCC1)(C2)C3 | 1 (active) |
| Cc1cc(C)n(CC(=O)O)n1 | 0 (inactive) |
| COc1ccc(OC)c(C2C(C(=O)c3cc4ccccc4o3)=C(O)C(=O)N2c2cc(C)on2)c1 (stereo not given) | -1 (active) |
| Cc1cccc(NC(=S)NC(=O)c2cc(-c3ccccc3)nc3ccccc23)c1 | 0 (inactive) |
| Fc1ccc(NC(=S)NN=C2CCCCCC2)cc1 | 1 (active) |
| CC1=CC(C)(C)n2c(O)c(N=NC(N)=S)c3cccc1c32 | 0.5 (inactive) |
| CCCN1C(=O)/C(=C/c2ccc(C)s2)NC1=S | 1 (active) |
| Cc1ccc(OCC(=O)Nc2ccc(C)c(S(=O)(=O)N3CCCCC3)c2)c([N+](=O)[O-])n1 | 0 (inactive) |
| CC(C)OC(=O)c1c(NS(=O)(=O)c2ccccc2)sc2c1CCCC2 | 1 (active) |
| CCC(=O)Oc1ccc(C/C(=N\O)c2ccc(O)cc2O)o1 | -1 (active) |
